We go through seven compounds from PubChem BioAssay (Tox21).

Assay [1] in a line: qHTS assay to identify small molecule agonists of the hypoxia (HIF-1) signaling pathway - cell viability counter screen (AID 1224844; calls by dose curve; also: nearly all actives have a fitted effect of over 50% in size; also: potency is read from the fitted curve at half-maximal effect). The essentials: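 Cells (HRE-bla ME-180, 2,000 per well) sat 5 hrs at 37C, got compound for 17 hrs, were read for CCF4-AM FRET, and were finally lysed with CellTiter-Glo for a 30 min room-temperature luminescence read.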
Assay [2] is described as follows: qHTS assay to identify small molecule agonists of the hypoxia (HIF-1) signaling pathway (AID 1224846; active = well fitted activation curve with a large enough effect in the signal ratio in the repeat runs, not every such curve was filed as active; the % refers to the signal ratio). The gist of the method:
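A low-serum medium (0.5% dialyzed FBS) holding 2,000 HRE-bla ME-180 cells per well is preincubated for 5 hrs, dosed with compounds by pintool, and kept a further 17 hrs at 37C, 5% CO2 before CCF4-AM FRET detection of beta-lactamase.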
In general terms: Quantitative high-throughput screening tests each substance at several concentrations.

Assay [3] can be described thus: qHTS assay to identify small molecule agonists of H2AX - cell viability counter screen (AID 1224847; calls by dose curve; also: nearly all actives have a fitted effect of over 30% in size; also: potency is read from the fitted curve at half-maximal effect). The gist of the method: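 Cytotoxicity counter screen in wild-type CHO-K1 cells: a 3 hr compound treatment at 37C across 15 concentrations, followed by CellTiter-Glo luminescence to gauge viable cells.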
Assay [4] can be described thus: qHTS assay to identify small molecule antagonists of the estrogen related receptor (ERR) signaling pathway from Tox21 library (AID 1224848). Also: nearly all actives have a fitted effect of over 50% in size. Also: potency is read from the fitted curve at half-maximal effect. The gist of the method:
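Cells: ERR line, 2,000/well; 6 h preincubation 37 C/5% CO2. Cpd in DMSO via pin tool; 18 h, 37 C. ONE-Glo, 30 min RT, luminescence.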

Assay [5] in a line: qHTS assay to identify small molecule agonists of the estrogen related receptor (ERR) signaling pathway from Tox21 library (AID 1224849; calls by dose curve; also: nearly all actives have a fitted effect of over 15% in size). Particulars: ERR reporter cell line, ONE-Glo luciferase, 18 h; at 92.4 µM (top of the series) unless noted. The essentials: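 Screening used an NTP-provided ERR luciferase cell line. Compounds in DMSO were added 6 h after seeding and left 18 h at 37 C before a 30 min ONE-Glo step and luminescence reading.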

A short description of assay [6]: qHTS RealTime-Glo MT Cell Viability Assay in HEK293 cells - 32 hour (AID 1224868). Also: nearly all actives have a fitted effect of over 50% in size. Also: potency is read from the fitted curve at half-maximal effect. The gist of the method:
(§1)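 Homogeneous bioluminescent viability format in HEK293 cells (600 cells/well). Following 5 h at 37 C/5% CO2, 23 nL compound was pintooled; the signal was measured repeatedly during 40 h incubation.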

Assay [7] in a line: A CellTox Green Cytotoxicity Assay to monitor cytotoxicity in HEK293 cells - 0 hour (AID 1224869). Also: nearly all actives have a fitted effect of over 50% in size. The gist of the method:
(§2)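 Fluorescence intensity, read at 0, 8, 16, 24, 32 and 40 h of compound treatment, reflected dye binding to DNA of dead HEK293 cells; compounds (23 nL, DMSO) were added 5 h after plating cells with reagent.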

A short description of assay [8]: qHTS RealTime-Glo MT Cell Viability Assay in HepG2 cells - 40 hour (AID 1224870). Also: nearly all actives have a fitted effect of over 50% in size. The essentials:
(§3)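 HepG2 cells mixed with RealTime-Glo MT reagents (NanoLuc plus cell-permeant prosubstrate) were seeded at 600 cells/well, incubated 5 h at 37 C/5% CO2, then pinned with compounds in DMSO; nonlytic luminescence tracked viability during 40 h treatment.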

Assay [9] in a line: qHTS RealTime-Glo MT Cell Viability Assay in HEK293 cells - 16 hour (AID 1224872). Also: nearly all actives have a fitted effect of over 50% in size. Also: potency is read from the fitted curve at half-maximal effect. The essentials:
as §1

Assay [10] can be described thus: qHTS RealTime-Glo MT Cell Viability Assay in HepG2 cells - 8 hour (AID 1224873). Also: nearly all actives have a fitted effect of over 55% in size. The essentials: as §3
Assay [11] can be described thus: qHTS RealTime-Glo MT Cell Viability Assay in HEK293 cells - 40 hour (AID 1224874). Also: nearly all actives have a fitted effect of over 50% in size. Also: potency is read from the fitted curve at half-maximal effect. Particulars: RealTime-Glo luminescence; max response: stronger effect = lower value. The essentials: (§4)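 Viable HEK293 cells reduce a cell-permeant prosubstrate; the product diffuses out and is consumed by NanoLuc in the medium to give light. Compounds went in after a 5 h incubation and plates were read over the treatment course.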

The nature of assay [12]: A CellTox Green Cytotoxicity Assay to monitor cytotoxicity in HEK293 cells - 24 hour (AID 1224875). Also: nearly all actives have a fitted effect of over 45% in size. The essentials:
as §2

Assay [13] in a line: A CellTox Green Cytotoxicity Assay to monitor cytotoxicity in HepG2 cells - 16 hour (AID 1224876). Also: nearly all actives have a fitted effect of over 45% in size. Also: potency is read from the fitted curve at half-maximal effect. The gist of the method: (§5)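 Using 1536-well format, dye-containing HepG2 suspension was seeded, allowed 5 h at 37 C/5% CO2, dosed by pintool with compounds, positive and negative controls, and imaged for fluorescence across 40 h.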
A short description of assay [14]: qHTS RealTime-Glo MT Cell Viability Assay in HepG2 cells - 32 hour (AID 1224877). Also: nearly all actives have a fitted effect of over 55% in size. The essentials:
(§6)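 Cell number in HepG2 cultures estimated from NanoLuc luminescence generated by metabolic reduction of a prosubstrate by living cells. The homogeneous, nonlytic format allowed repeated reads at 0, 8, 16, 24, 32 and 40 h of compound exposure.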

A short description of assay [15]: A CellTox Green Cytotoxicity Assay to monitor cytotoxicity in HepG2 cells - 24 hour (AID 1224878). Also: nearly all actives have a fitted effect of over 45% in size. Also: potency is read from the fitted curve at half-maximal effect. The essentials: as §5
Assay [16] can be described thus: A CellTox Green Cytotoxicity Assay to monitor cytotoxicity in HepG2 cells - 40 hour (AID 1224879). Also: nearly all actives have a fitted effect of over 40% in size. Also: potency is read from the fitted curve at half-maximal effect. The gist of the method:
as §5

Assay [17] is described as follows: qHTS RealTime-Glo MT Cell Viability Assay in HEK293 cells - 0 hour (AID 1224880). Also: top concentration of the series differs between compounds; nearly all actives have a fitted effect of over 45% in size. The gist of the method: as §4
Assay [18] can be described thus: qHTS RealTime-Glo MT Cell Viability Assay in HepG2 cells - 24 hour (AID 1224867). Also: nearly all actives have a fitted effect of over 50% in size. The essentials: as §6
The nature of assay [19]: A CellTox Green Cytotoxicity Assay to monitor cytotoxicity in HEK293 cells - 40 hour (AID 1224871). Also: nearly all actives have a fitted effect of over 45% in size. The gist of the method:
as §2

Assay [20] in a line: qHTS assay to identify small molecule agonists of H2AX (AID 1224845; active = well fitted activation curve with a large enough effect in the signal ratio in the repeat runs, not every such curve was filed as active; the % refers to the signal ratio). The essentials:
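Wild-type CHO-K1 cells plated overnight, then exposed 3 hr at 37C to compounds at 15 concentrations (0.76% DMSO). Lysed, then HTRF anti-pH2AX(S139)-cryptate/anti-H2AX-d2 detection after 24 hr at room temperature; emissions 665 and 620 nm.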

Values without a mark were called inactive. Results filed as inconclusive are left out. The source made the active and inactive calls. Unless noted, calls follow the shape of the dose curve; as a rule, active = well fitted curve in the direction sought with a large enough effect in the repeat runs; inconclusive = weak or mixed curves; inactive = no such curve, though single readings can be large; an effect the other way counts as inactive or inconclusive.
% is scaled to controls: 0 for no effect and ±100 for the full control effect.

`C[C@H]1c2cccc(O)c2C(O)=C2C(=O)[C@]3(O)C(O)=C(C(N)=O)C(=O)[C@@H](N(C)C)[C@@H]3[C@@H](O)[C@@H]21`: the Potency result in assay [1], in assay [3], in assay [6], in assay [7], in [8] and in assay [9] was “inactive” each time. The Potency result in assay [10], in assay [12], in assay [13], in assay [14], in assay [15] and in assay [16] was “inactive” in each case. Moreover, the Potency result in [17] is “inactive”. The outcome in [2] was inactive. Besides, the Potency in [4] was 18.8 µM (active). Further, in assay [5], the activity change, positive = activation was -33.4% [at 42.5 µM]. Also, the max response in assay [11] is 0.751%.
Consider `OC1(c2ccccc2)CCNCC1`, for which the Potency entry in [1], in assay [3], in assay [4], in [18], in assay [6] and in assay [7] was “inactive” each time. Further, the Potency result in assay [8], in assay [19], in [9], in assay [10], in [12] and in assay [13] was “inactive” throughout. The Potency result in assay [14], in assay [15], in [16] and in [17] was “inactive” in each case. In assay [2], the outcome was inactive. Further, in [5], the activity change, positive = activation is 5.89% [at 42.5 µM]. Besides, in assay [11], the max response is 5.53%.
On to `O=c1cc(-c2ccccc2)oc2ccc3ccccc3c12`, for which the Potency in assay [1] was 24.5 µM (active); in assay [3], 25.3 µM (active); in [13], 24.5 µM (active); in assay [15] it was 24.5 µM (active); in assay [16] it was 17.4 µM (active). In [2], the compound was classed as inactive. For the same compound, the Potency entry in assay [4], in [18], in assay [6], in assay [7], in assay [8] and in [9] was “inactive” in each case. Also, the Potency entry in assay [10], in assay [12], in assay [14] and in assay [17] was “inactive” throughout. For the same compound, the activity change, positive = activation in [5] was -35% (active). For the same compound, in assay [11], the max response is -4.42%.
With `COc1cc(N)c(Cl)cc1C(=O)NC1CCN(CCCOc2ccc(F)cc2)CC1OC` (stereo unspecified), the Potency entry in assay [1], in [20], in [7], in assay [8], in assay [10] and in assay [12] was “inactive” each time. The Potency result in assay [13], in [14], in assay [15] and in [17] was “inactive” in each case. For the same compound, the Potency is 11.9 µM (active) in [4], 3.01 µM (active) in assay [6], 2.39 µM (active) in assay [9] and 3.01 µM (active) in [11]. Moreover, the activity change, positive = activation in assay [5] is -39.2% [at 42.5 µM].
Consider `O=C(O)CCC(=O)C(=O)O`, for which the Potency entry in assay [1], in assay [20], in [3], in assay [6], in assay [7] and in assay [19] was “inactive” each time. Besides, the Potency entry in assay [9], in [10], in assay [12], in assay [14], in [15] and in assay [16] was “inactive” in each case. In assay [17], the Potency result is “inactive”. The max response in [11] was 0.138%.
In the case of `C=CCc1ccccc1OCC(O)CNC(C)C` (stereo unspecified), the Potency entry in [1], in assay [20], in assay [3], in assay [18], in [6] and in assay [7] was “inactive” each time. In addition, the Potency result in assay [8], in assay [19], in [9], in [10], in [12] and in assay [14] was “inactive” in each case. The Potency result in assay [15], in assay [16] and in [17] was “inactive” throughout. In addition, in [11], the max response was -5.29%.
`C=C(C)[C@@H]1CCC2=CCC[C@@H](C)[C@]2(C)C1`: the Potency result in assay [1], in assay [3], in [4], in [18], in assay [6] and in assay [7] was “inactive” each time. In addition, the Potency entry in assay [9], in assay [10] and in assay [12] was “inactive” each time. Besides, the outcome in [2] was inactive. Also, the activity change, positive = activation in [5] was -7.47%. Moreover, the max response in assay [11] is 0.724%.
